{"source": "the supplement of paper PMC10127200", "note": "Where a name gives a salt, the structure may show the parent alone.", "data": [{"tested_on": "HEPG2", "assay": "Euclidean distance of Cell Painting phenotypic profile (signed KS, 77 features) to DMSO centroid (dimensionless distance); 5 or 10 uM (library dependent); higher = stronger phenotypic change vs DMSO (phenoactivity)", "details": "48 h", "procedure,_shortened": "(§1)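 Five cancer lines and a healthy fibroblast line received library compounds at 10 or 5 uM (library-dependent, 0.1% DMSO final) for 48 h. Stained cells were imaged confocally at 20X (9 fields/well). Harmony extracted 77 features, each scored as a signed Kolmogorov-Smirnov statistic against same-plate vehicle wells. Profiles were plate-position corrected, correlation-weighted and replicate-averaged at the top dose. Phenoactivity is the Euclidean distance from each profile to the median vehicle profile.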", "values": [{"smiles": "O=C(O)c1ccc(-n2nc(-c3ccccc3O)nc2-c2ccccc2O)cc1", "note": "[Deferasirox]", "Euclidean distance": 1.64}, {"smiles": "Cc1cccc(C)c1NC(=O)C1CCCCN1C", "note": "(stereo unspecified) [Mepivacaine HCl]", "Euclidean distance": 0.483}, {"smiles": "CC(=O)O/N=C1\\C(=O)N(Cc2cc(Cl)ccc2Cl)c2ccc(Cl)cc21", "Euclidean distance": 0.571}, {"smiles": "Cc1cn([C@H]2C[C@H](N=[N+]=[N-])[C@@H](CO)O2)c(=O)[nH]c1=O", "note": "[Zidovudine]", "Euclidean distance": 1.54}, {"smiles": "NC(=O)c1ccc(OCCCN2CC3CCCC3C2)cc1", "note": "(stereo unspecified)", "Euclidean distance": 0.495}]}, {"tested_on": "OVCAR4", "assay": "Euclidean distance of Cell Painting phenotypic profile (signed KS, 77 features) to DMSO centroid (dimensionless distance); 5 or 10 uM (library dependent); higher = stronger phenotypic change vs DMSO (phenoactivity)", "details": "48 h", "procedure,_shortened": "as §1", "values": [{"smiles": "CN1CCN(Cc2ccc(Nc3ncc(Cl)c(Nc4ccccc4S(=O)(=O)N(C)C)n3)cc2)CC1", "Euclidean distance": 3.88}, {"smiles": "O=C1c2c(O)ccc(O)c2C(=O)c2c(NCCNCCO)ccc(NCCNCCO)c21", "note": "[Mitoxantrone 2HCl]", "Euclidean distance": 5.15}, {"smiles": "Oc1ccc(Cl)c2cccnc12", "note": "[Cloxiquine]", "Euclidean distance": 1.97}, {"smiles": "CO[C@H]1C[C@@H]2CC[C@@H](C)[C@@](O)(O2)C(=O)C(=O)N2CCCC[C@H]2C(=O)O[C@H]([C@H](C)C[C@@H]2CC[C@@H](OP(C)(C)=O)[C@H](OC)C2)CC(=O)[C@H](C)/C=C(\\C)[C@@H](O)[C@@H](OC)C(=O)[C@H](C)C[C@H](C)/C=C/C=C/C=C/1C", "note": "[Ridaforolimus (Deforolimus. MK-8669)]", "Euclidean distance": 2.04}, {"smiles": "CCN(CC)CC(=O)Nc1c(C)cccc1C", "note": "[Lidocaine]", "Euclidean distance": 1.11}, {"smiles": "O=C(O)c1cn(-c2ccc(F)cc2)c2cc(N3CCNCC3)c(F)cc2c1=O", "note": "[Sarafloxacin HCl]", "Euclidean distance": 0.719}, {"smiles": "C=CCN1CCCC1CNC(=O)c1cc2nn[nH]c2cc1OC", "note": "(stereo unspecified) [Alizapride HCl]", "Euclidean distance": 0.984}, {"smiles": "CCOc1ccc(Cc2cc([C@@H]3O[C@H](CO)[C@@H](O)[C@H](O)[C@H]3O)ccc2Cl)cc1", "note": "[Dapagliflozin propanediol monohydrate]", "Euclidean distance": 0.832}, {"smiles": "C[C@@H]1O[C@@H]1P(=O)(O)O", "note": "[Fosfomycin Disodium]", "Euclidean distance": 0.92}, {"smiles": "CN[C@@H](C)C(=O)N[C@H](C(=O)N1CCC[C@H]1C(=O)Nc1snnc1-c1ccccc1)C1CCCCC1", "Euclidean distance": 3.41}, {"smiles": "COc1ccc2cc(C(=O)O)ccc2c1", "note": "[6-Methoxy-2-naphthoic acid]", "Euclidean distance": 1.19}, {"smiles": "C[N+](C)(C)NCCC(=O)[O-]", "note": "[Mildronate]", "Euclidean distance": 0.82}, {"smiles": "Cc1c(F)cc(C(=O)NC2CC2)cc1-c1ccc(C(=O)NCC(C)(C)C)cn1", "Euclidean distance": 1.09}, {"smiles": "COc1cc2c(cc1OC)CC(=O)N(CCCN(C)C[C@H]1Cc3cc(OC)c(OC)cc31)CC2", "note": "[Ivabradine HCl]", "Euclidean distance": 0.925}, {"smiles": "CN(C)CCc1c[nH]c2ccc(C[C@H]3COC(=O)N3)cc12", "note": "[Zolmitriptan]", "Euclidean distance": 1.74}, {"smiles": "CC(=O)Oc1cc(C(F)(F)F)ccc1C(=O)O", "note": "[Triflusal]", "Euclidean distance": 1.16}, {"smiles": "COc1ccnc(C[S+]([O-])c2nc3cc(OC(F)F)ccc3[nH]2)c1OC", "note": "(stereo unspecified) [Pantoprazole]", "Euclidean distance": 1.62}, {"smiles": "COc1ccnc2[nH]cc(C(=O)C(=O)N3CCN(C(=O)c4ccccc4)C[C@H]3C)c12", "Euclidean distance": 1.47}, {"smiles": "COC1CCN(C(=O)c2cc(Cc3n[nH]c(=O)c4ccccc34)ccc2F)CC1", "Euclidean distance": 1.3}, {"smiles": "CSc1ccc2c(c1)N(CCC1CCCCN1C)c1ccccc1S2", "note": "(stereo unspecified) [Thioridazine hydrochloride]", "Euclidean distance": 2.62}, {"smiles": "CCOc1ccc2c(c1)C(C)=CC(C)(C)N2", "note": "[Ethoxyquin]", "Euclidean distance": 1.95}, {"smiles": "Cc1[nH]c2ccccc2c1CCNCc1ccc(/C=C/C(=O)NO)cc1", "note": "[Panobinostat]", "Euclidean distance": 3.58}, {"smiles": "COc1cccc2cc(-c3nc([C@H]4CC[C@H](C(=O)O)CC4)n4ncnc(N)c34)[nH]c12", "Euclidean distance": 3.56}, {"smiles": "O=C(O)c1ccc2nc(-c3cc(Cl)cc(Cl)c3)oc2c1", "note": "[Tafamidis]", "Euclidean distance": 1.21}, {"smiles": "N#CC(c1ccc(Cl)cc1)c1c(Cl)cc(-n2ncc(=O)[nH]c2=O)cc1Cl", "note": "(stereo unspecified) [Diclazuril]", "Euclidean distance": 1.22}, {"smiles": "O=C(O)Cc1ccc(-c2ccccc2)cc1", "note": "[4-Biphenylacetic acid]", "Euclidean distance": 1.62}, {"smiles": "CC1(C)S[C@@H]2[C@H](NC(=O)Cc3ccccc3)C(=O)N2[C@H]1C(=O)O", "note": "[Benzylpenicillin potassium]", "Euclidean distance": 1.48}, {"smiles": "C[C@H](CCC(=O)O)[C@H]1CC[C@H]2[C@@H]3[C@H](O)C[C@@H]4C[C@H](O)CC[C@]4(C)[C@H]3C[C@H](O)[C@]12C", "note": "[Cholic acid]", "Euclidean distance": 1.12}, {"smiles": "CCN1CCN(Cc2ccc(Nc3ncc(F)c(-c4cc(F)c5nc(C)n(C(C)C)c5c4)n3)nc2)CC1", "Euclidean distance": 5.2}, {"smiles": "O=C(O)c1cc(=O)c2ccccc2o1", "note": "[Chromocarb]", "Euclidean distance": 0.727}, {"smiles": "CC1=CC(=O)c2ccccc2C1=O", "note": "[Menadione]", "Euclidean distance": 2.12}]}]}
